For ten compounds, Potency and outcome results are on record in PubChem BioAssay (Tox21).

The target of assay [1] is Retinoic acid receptor RXR-alpha (Homo sapiens) (UniProt P19793). The assay is described as follows: qHTS assay to identify small molecule agonists of the RXR signaling pathway (AID 1159527; calls by dose curve; note: nearly all actives have a fitted effect of over 35% in size). The procedure, abridged: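 GeneBLAzer RXR-alpha-UAS-bla HEK 293T cells in medium with 2% charcoal-stripped FBS, pre-incubated 5 hr at 37 C, then exposed to compounds 16 hr. Beta-lactamase reporter read by FRET substrate, 2 hr room temperature, 460/530 nm emission.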
For orientation: Quantitative high-throughput screening tests each substance at several concentrations.

Assay [2] is described as follows: qHTS assay to identify small molecule agonists of the RXR signaling pathway - cell viability counter screen (AID 1159529). Note: series mostly up to about 77 µM; nearly all actives have a fitted effect of over 50% in size. The method in brief: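 RXR-alpha-UAS-bla HEK 293T cells in medium with 2% charcoal-stripped FBS were preincubated 5 hr, then exposed to compounds for 16 hr at 37 C. Viability was read as CellTiter-Glo luminescence after 30 min at room temperature.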

Assay [3] is described as follows: qHTS assay to identify small molecule antagonists of the retinoid acid receptor (RAR) signaling pathway - cell viability counter screen (AID 1159551). Note: nearly all actives have a fitted effect of over 35% in size. The method in brief:
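C3RL4 RARE-luciferase cells, 1,000/well, incubated overnight, then dosed with compound plus 1 uM retinol (final). After 6 hr at 37 C, viability read by CellTiter-Glo ATP luminescence following 30 min at room temperature.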

A short description of assay [4]: qHTS assay to identify small molecule antagonists of the retinoic acid receptor (RAR) signaling pathway (AID 1159552; note: nearly all actives have a fitted effect of over 50% in size). The method in brief:
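RARE-luc C3RL4 cells; cpds + 1 uM (final) retinol, 6 hr, 37 C/5% CO2; luciferase reagent, 30 min RT, luminescence readout. Inhibitors of retinol-driven signal scored.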

A short description of assay [5]: qHTS assay to identify small molecule agonists of the retinoic acid receptor (RAR) signaling pathway (AID 1159553). Note: potency is the fitted concentration of half-maximal effect. The method in brief:
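C3RL4 RARE-luciferase cells were seeded at 1,000/well and grown overnight at 37 C, then exposed to compounds for 6 hr at 37 C, 5% CO2. Luciferase reagent was added and luminescence was read after 30 min at room temperature.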

Assay [6] is described as follows: qHTS assay to identify small molecule antagonists of the estrogen related receptor (ERR) signaling pathway from Tox21 library - cell viability counter screen (AID 1224834). Note: nearly all actives have a fitted effect of over 30% in size. The procedure, abridged: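 ERR reporter cells, 2,000 per well, rested 6 h, then exposed to compound in DMSO for 17.5 hours at 37 C. Viability read as fluorescence after 30 min with CellTiter-Fluor.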

Assay [7] has as its target Luciferin 4-monooxygenase (Photinus pyralis) (UniProt P08659). As to the kind of experiment: qHTS assay to identify small molecule inhibitors of firefly luciferase (AID 1224835). Note: nearly all actives have a fitted effect of over 25% in size. Note: potency is the fitted concentration of half-maximal effect. The method in brief:
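Biochemical qHTS: compounds run as interplate titrations against purified firefly enzyme, with D-luciferin and ATP each at its KM concentration. Light output recorded by CCD imaging.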

Assay [8] is described as follows: qHTS assay to identify small molecule agonists of the constitutive androstane receptor (CAR) signaling pathway - cell viability counter screen (AID 1224836). Note: series mostly up to about 92 µM; nearly all actives have a fitted effect of over 45% in size. The method in brief: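 HepG2 cells stably carrying hCAR and a CYP2B6-2.2kb reporter were plated 4 h, then given compounds at 15 concentrations plus PK11195 (final 0.75 uM). After 23 h at 37 C, viability was read by CellTiter-Fluor fluorescence.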

The nature of assay [9]: qHTS assay to identify small molecule antagonists of the constitutive androstane receptor (CAR) signaling pathway - cell viability counter screen (AID 1224837). Note: series mostly up to about 92 µM; nearly all actives have a fitted effect of over 45% in size. The method in brief:
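HepG2 cells stably carrying hCAR and CYP2B6-2.2kb reporter, stimulated with 50 nM CITCO and compounds at 15 concentrations for 23 h at 37 C. Viability measured by CellTiter-Fluor fluorescence.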

Assay [10] deals with Nuclear receptor subfamily 1 group I member 3 (Homo sapiens) (UniProt Q14994). As to the kind of experiment: qHTS assay to identify small molecule antagonists of the constitutive androstane receptor (CAR) signaling pathway (AID 1224838). Note: nearly all actives have a fitted effect of over 40% in size. The procedure, abridged: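 HepG2 cells stably carrying hCAR and a CYP2B6-2.2kb luciferase reporter, seeded 4 hrs before compound (15 concentrations). Stimulated with 50 nM CITCO for 24 hr at 37 C. ONE-Glo luminescence read after 30 min at room temperature.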

Assay [11] has the same target. As to the kind of experiment: qHTS assay to identify small molecule agonists of the constitutive androstane receptor (CAR) signaling pathway (AID 1224839). Note: nearly all actives have a fitted effect of over 15% in size. Note: potency is the fitted concentration of half-maximal effect. The procedure, abridged: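 HepG2 cells stably expressing hCAR and a CYP2B6-2.2kb luciferase reporter were treated with compounds at 15 concentrations plus 0.75 uM PK11195 (final) for 24 h at 37 C; luminescence was read after ONE-Glo addition.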

A short description of assay [12]: qHTS assay to identify small molecule antagonists of the estrogen related receptor signaling pathway with the pleiotropic PPARgamma coactivator (PGC) from Tox21 10K library - cell viability counter screen (AID 1224840; active = well fitted cell-killing curve with a large enough effect in the repeat runs, not every such curve was filed as active; note: nearly all actives have a fitted effect of over 40% in size). The method in brief: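 PGC/ERR cells (2,000/well) plated 6 h, then compound-treated for 17.5 h at 37 C. Viability measured by CellTiter-Fluor fluorescence after 30 min at 37 C, multiplexed with the pathway assay.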

Assay [13] in a line: qHTS assay to identify small molecule agonists of the estrogen related receptor signaling pathway with the pleiotropic PPARgamma coactivator (PGC) from Tox21 10K library (AID 1224842). Note: nearly all actives have a fitted effect of over 15% in size. Note: potency is the fitted concentration of half-maximal effect. The procedure, abridged: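 PGC/ERR reporter cell line, 2,000 cells per well, incubated 6 h at 37 C before 23 nL compound in DMSO was added. After 18 h at 37 C, One-Glo luminescence read following 30 min at room temperature.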

Assay [14] concerns the target Thyrotropin receptor (Homo sapiens) (UniProt P16473). As to the kind of experiment: qHTS assay to identify small molecule agonists of the thyroid stimulating hormone receptor (TSHR) signaling pathway (AID 1224843; calls by dose curve; note: nearly all actives have a fitted effect of over 45% in size). The procedure, abridged:
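TSHR-HEK293 cells in agonist mode, 30 min room-temperature step, then cAMP measured by competitive HTRF (cAMP-d2 with anti-cAMP cryptate) after 1 h at room temperature. Tested at 15 concentrations in triplicate.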

Assay [15] is described as follows: qHTS assay to identify small molecule antagonists of the estrogen related receptor (ERR) signaling pathway - cell viability counter screen (AID 1224818). Note: series mostly up to about 46 µM. The procedure, abridged:
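ERR cells, 2,000 per well, compound added after 6 h and incubated 17.5 h at 37 C. Viability read by CellTiter-Fluor fluorescence after a further 30 min at 37 C.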

The nature of assay [16]: qHTS assay to identify small molecule antagonists of the estrogen related receptor signaling pathway with the pleiotropic PPARgamma coactivator (PGC) cell viability counter screen (AID 1224822; note: series mostly up to about 46 µM). The method in brief: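 PGC/ERR cells rested 6 h, then compound-treated 17.5 h at 37 C. CellTiter-Fluor added for 30 min at 37 C, viability measured by fluorescence intensity.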

“And” between values parts separate entries of the source, which are not always exact repeats. Identical values can stand only once. Inconclusive results are not listed. A structure can be active in one record and inactive in another. The source made the active and inactive calls. Unless noted, calls come from the whole dose curve; as a rule, active = well fitted curve in the direction sought with a large enough effect in the repeat runs; inconclusive = weak or mixed curves; inactive = no such curve, though single readings can be large; an effect the other way counts as inactive or inconclusive.

Thyrotropin receptor (Homo sapiens), sequence (P16473 whole entry, looked up): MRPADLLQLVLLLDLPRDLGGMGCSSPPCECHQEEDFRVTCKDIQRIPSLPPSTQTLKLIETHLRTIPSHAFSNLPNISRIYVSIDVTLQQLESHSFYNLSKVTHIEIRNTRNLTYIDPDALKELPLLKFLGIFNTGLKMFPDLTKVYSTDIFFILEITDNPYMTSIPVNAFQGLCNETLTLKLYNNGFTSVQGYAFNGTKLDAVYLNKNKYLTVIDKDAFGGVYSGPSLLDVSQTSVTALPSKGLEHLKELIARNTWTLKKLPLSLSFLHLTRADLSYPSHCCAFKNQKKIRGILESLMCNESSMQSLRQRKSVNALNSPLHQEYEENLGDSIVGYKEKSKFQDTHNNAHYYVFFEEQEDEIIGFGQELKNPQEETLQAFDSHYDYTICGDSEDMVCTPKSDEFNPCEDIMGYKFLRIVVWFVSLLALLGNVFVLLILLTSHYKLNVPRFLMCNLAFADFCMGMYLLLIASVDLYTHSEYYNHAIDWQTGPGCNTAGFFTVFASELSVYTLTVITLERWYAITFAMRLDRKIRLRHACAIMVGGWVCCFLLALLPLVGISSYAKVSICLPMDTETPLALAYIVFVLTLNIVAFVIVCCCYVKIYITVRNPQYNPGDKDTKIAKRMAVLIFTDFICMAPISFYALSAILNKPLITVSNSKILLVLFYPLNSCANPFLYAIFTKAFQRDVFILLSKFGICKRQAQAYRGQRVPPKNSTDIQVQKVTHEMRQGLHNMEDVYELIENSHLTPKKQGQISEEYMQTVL
Retinoic acid receptor RXR-alpha (Homo sapiens), sequence (P19793 whole entry, looked up): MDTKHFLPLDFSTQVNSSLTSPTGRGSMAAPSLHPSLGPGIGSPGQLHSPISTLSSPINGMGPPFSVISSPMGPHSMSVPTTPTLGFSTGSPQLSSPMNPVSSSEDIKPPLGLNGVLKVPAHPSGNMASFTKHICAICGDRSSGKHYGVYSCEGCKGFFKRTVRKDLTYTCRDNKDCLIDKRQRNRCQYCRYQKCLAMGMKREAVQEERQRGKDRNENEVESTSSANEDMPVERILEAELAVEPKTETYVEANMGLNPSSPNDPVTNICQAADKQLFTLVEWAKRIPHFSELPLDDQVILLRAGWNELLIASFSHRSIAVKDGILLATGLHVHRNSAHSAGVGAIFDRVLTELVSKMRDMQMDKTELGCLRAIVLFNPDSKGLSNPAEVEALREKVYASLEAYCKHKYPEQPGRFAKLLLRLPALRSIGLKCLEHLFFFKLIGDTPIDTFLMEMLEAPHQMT
Nuclear receptor subfamily 1 group I member 3 (Homo sapiens), sequence (Q14994 whole entry, looked up): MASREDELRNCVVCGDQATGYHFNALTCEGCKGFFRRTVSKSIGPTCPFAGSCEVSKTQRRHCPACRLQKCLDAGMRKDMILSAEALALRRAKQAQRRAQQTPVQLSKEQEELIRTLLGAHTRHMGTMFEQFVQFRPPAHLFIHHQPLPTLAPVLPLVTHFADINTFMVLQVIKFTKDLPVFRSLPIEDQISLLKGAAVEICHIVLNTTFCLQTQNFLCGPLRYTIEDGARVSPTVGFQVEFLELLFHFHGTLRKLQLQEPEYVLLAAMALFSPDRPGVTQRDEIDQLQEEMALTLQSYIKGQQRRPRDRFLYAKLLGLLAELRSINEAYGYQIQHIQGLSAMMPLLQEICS
Luciferin 4-monooxygenase (Photinus pyralis), sequence (P08659 whole entry, looked up): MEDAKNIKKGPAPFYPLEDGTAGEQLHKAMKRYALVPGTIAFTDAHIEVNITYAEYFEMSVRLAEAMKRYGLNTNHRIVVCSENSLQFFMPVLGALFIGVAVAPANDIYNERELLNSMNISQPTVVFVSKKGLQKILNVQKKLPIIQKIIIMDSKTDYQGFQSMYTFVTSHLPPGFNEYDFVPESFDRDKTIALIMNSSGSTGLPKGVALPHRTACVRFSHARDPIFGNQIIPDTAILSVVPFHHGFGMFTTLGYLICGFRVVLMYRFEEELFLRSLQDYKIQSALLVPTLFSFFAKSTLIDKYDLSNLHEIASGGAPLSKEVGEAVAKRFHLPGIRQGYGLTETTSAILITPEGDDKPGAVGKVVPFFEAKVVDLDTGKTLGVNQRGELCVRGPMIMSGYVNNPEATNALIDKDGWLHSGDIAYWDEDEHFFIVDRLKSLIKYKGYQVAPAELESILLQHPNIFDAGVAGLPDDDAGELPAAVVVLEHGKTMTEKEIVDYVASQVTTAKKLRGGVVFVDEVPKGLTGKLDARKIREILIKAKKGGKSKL

As for `C=CCN=C=S`, the Potency entry in [1], in [4], in assay [5], in [6], in assay [7] and in assay [8] was “inactive” each time. The Potency entry in assay [9], in assay [10], in assay [11], in [12], in [13] and in [14] was “inactive” in each case. For the same compound, the compound was classed as inactive in assay [2] and in [3].
Take `ClC(Cl)c1ccccc1`: the Potency result in assay [1], in [4], in [5], in assay [6], in assay [7] and in assay [8] was “inactive” in each case. The Potency result in assay [9], in assay [10], in assay [11], in [12] and in [13] was “inactive” in each case. Besides, the outcome in [2] and in assay [3] was inactive.
Take `Cc1cccc(C)c1NC(=O)CN1CCCC1=O`: the Potency result in [1], in assay [4], in assay [5], in assay [6], in [7] and in assay [8] was “inactive” each time. Besides, the Potency entry in assay [9] and in [12] was “inactive” throughout. The result in assay [2], in assay [3], in assay [15] and in assay [16] was inactive.
Regarding `COc1nc(NC(C)C)nc(NC(C)C)n1`, the Potency result in assay [1], in [4], in assay [5], in [6], in assay [7] and in assay [8] was “inactive” each time. Besides, the Potency entry in [9], in assay [10], in [11], in assay [12], in [13] and in assay [14] was “inactive” in each case. For the same compound, the compound was classed as inactive in assay [2] and in [3].
Regarding `CNc1cnn(-c2cccc(C(F)(F)F)c2)c(=O)c1Cl`, the Potency entry in assay [1], in assay [4], in assay [6], in assay [8], in assay [9] and in assay [10] was “inactive” each time. The Potency entry in assay [12] is “inactive”. Moreover, the result in assay [2] and in [3] was inactive. For the same compound, the Potency is 4.17 µM (active) and 5.45 µM (active) in [5]; 34.3 µM (active) and 39.9 µM (active) in assay [7]; 16.6 µM (active) and 24.3 µM (active) in [11].
As to `N#Cc1ccccn1`, the Potency entry in assay [1], in assay [4], in assay [5], in [6], in [7] and in assay [8] was “inactive” each time. Besides, the Potency entry in assay [9], in assay [10], in assay [11] and in assay [12] was “inactive” each time. The outcome in [2] and in [3] was inactive.
On to `CN1C(=O)CCS(=O)(=O)C1c1ccc(Cl)cc1` (stereo not drawn), for which the Potency entry in [1], in assay [4], in assay [5], in assay [6], in assay [7] and in assay [8] was “inactive” throughout. Also, the Potency result in [9], in assay [12] and in assay [14] was “inactive” each time. Besides, the outcome in [2], in assay [3], in assay [15] and in [16] was inactive.
With `CNC(=O)Oc1cccc2ccccc12`, the Potency entry in [1], in assay [4], in assay [5], in assay [6], in assay [7] and in assay [8] was “inactive” throughout. Also, the Potency result in assay [9], in [10] and in assay [12] was “inactive” throughout. In addition, the call in assay [2] and in [3] was inactive. For the same compound, in assay [11], the Potency was 61.1 µM (active) and inactive.
As to `COC(=O)Nc1cccc(OC(=O)Nc2cccc(C)c2)c1`, the Potency entry in [1], in assay [4], in assay [6], in assay [8], in assay [9] and in assay [10] was “inactive” in each case. The Potency entry in assay [12] was “inactive”. Moreover, the outcome in assay [2] and in assay [3] was inactive. For the same compound, the Potency is 8.63 µM (active) and 19.3 µM (active) in [5]; 6.33 µM (active) and 12.6 µM (active) in assay [7]; 30.6 µM (active) and 4.86 µM (active) in assay [11]; 13.7 µM (active) in assay [13].
In the case of `CN(C)NC(=O)CCC(=O)O`, the Potency result in assay [1], in assay [4], in [5], in [6], in [7] and in assay [8] was “inactive” in each case. For the same compound, the Potency entry in assay [9], in assay [10], in assay [11], in [12] and in assay [13] was “inactive” each time. The compound was classed as inactive in [2] and in assay [3].
